“And” between values parts separate entries of the source, which are not always exact repeats. Identical values can stand only once. Inconclusive results are not listed. The source made the active and inactive calls. The call rests on the fitted dose curve; in most records, active means well fitted curve in the direction sought with a large enough effect; inconclusive means small, poorly fitted or top-dose-only effect, or another doubt; inactive means no such curve, though single readings can be large; an effect the other way counts as inactive or inconclusive.
What was measured:
CRL-7250 = normal cell line; assay: Cytotoxic Profiling of Annotated Libraries Using Quantitative High-Throughput Screening (AID 1296008); conditions: Five cell lines viability, CellTiter-Glo ATP luminescence, 48-72 h; max response: stronger effect = lower value; further: nearly all actives have a fitted effect of over 60% in size
How it was run: (§1)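 Cytotoxicity was measured as CellTiter-Glo ATP luminescence, read after 10 min at room temperature. Compound treatment of the cells lasted 48 or 72 hr at 37 degrees Celsius in a qHTS format.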

HEK293 = assay: as above; conditions: Five cell lines viability, CellTiter-Glo ATP luminescence, 48-72 h; max response: stronger effect = lower value
How it was run: as §1

HaCat [1] = assay: as above; conditions: Five cell lines viability, CellTiter-Glo ATP luminescence, 48-72 h; max response: stronger effect = lower value
How it was run: as §1

MCC-13 = assay: qHTS assay to identify novel small-molecules to repurpose for Merkel cell carcinoma treatment (AID 1296009); conditions: MCC and control cell lines, CellTiter-Glo viability, 72 h; series mostly up to 46 µM; further: nearly all actives have a fitted effect of over 60% in size
How it was run: (§2)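 Cell viability measured by CellTiter-Glo following 72 hr compound treatment at 37 degree celsius, with NPC and MIPE libraries tested in 8- and 11-point concentration series.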

MKL-2 = assay: as above; conditions: MCC and control cell lines, CellTiter-Glo viability, 72 h; series mostly up to 46 µM
How it was run: as §2

UISO = assay: as above; conditions: MCC and control cell lines, CellTiter-Glo viability, 72 h; series mostly up to 46 µM
How it was run: as §2

WaGa = assay: as above; conditions: MCC and control cell lines, CellTiter-Glo viability, 72 h; series mostly up to 46 µM
How it was run: as §2

KB-3-1 = assay: Cytotoxic Profiling of Annotated Libraries Using Quantitative High-Throughput Screening (AID 1296008); conditions: Five cell lines viability, CellTiter-Glo ATP luminescence, 48-72 h; max response: stronger effect = lower value; further: nearly all actives have a fitted effect of over 60% in size
How it was run: as §1

MCC-26 = assay: qHTS assay to identify novel small-molecules to repurpose for Merkel cell carcinoma treatment (AID 1296009); conditions: MCC and control cell lines, CellTiter-Glo viability, 72 h; series mostly up to 46 µM; further: nearly all actives have a fitted effect of over 60% in size
How it was run: as §2

MKL-1 = assay: as above; conditions: MCC and control cell lines, CellTiter-Glo viability, 72 h; series mostly up to 46 µM
How it was run: as §2

C33A = assay: Primary qHTS to identify gynecologic anti-cancer compounds using libraries of approved drugs and bioactive compounds (AID 1345084); conditions: Gynecologic cancer cell panel viability, ATPlite luminescence, 48 h; series mostly up to 57.5 µM; further: nearly all actives have a fitted effect of over 55% in size
How it was run: (§3)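 Luminescence from the ATPlite ATP-monitoring reagent indicates viable cell number; lower signal means cytotoxicity. Cells received compound 16 h after seeding and were exposed for 48 h across five concentrations.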

CAOV3 = assay: as above; conditions: Gynecologic cancer cell panel viability, ATPlite luminescence, 48 h; series mostly up to 57.5 µM
How it was run: as §3

CASKI = assay: as above; conditions: Gynecologic cancer cell panel viability, ATPlite luminescence, 48 h; series mostly up to 57.5 µM
How it was run: as §3

Es-2 = assay: as above; conditions: Gynecologic cancer cell panel viability, ATPlite luminescence, 48 h; series mostly up to 57.5 µM
How it was run: as §3

Hek293T = assay: as above; conditions: Gynecologic cancer cell panel viability, ATPlite luminescence, 48 h, control line for the selectivity index; series mostly up to 57.5 µM
How it was run: as §3

HeLa = assay: as above; conditions: Gynecologic cancer cell panel viability, ATPlite luminescence, 48 h; series mostly up to 57.5 µM
How it was run: as §3

NIH3T3 [2] = assay: Cytotoxic Profiling of Annotated Libraries Using Quantitative High-Throughput Screening (AID 1296008); conditions: Five cell lines viability, CellTiter-Glo ATP luminescence, 48-72 h; max response: stronger effect = lower value; further: nearly all actives have a fitted effect of over 60% in size
How it was run: as §1

HACAT [3] = assay: qHTS assay to identify novel small-molecules to repurpose for Merkel cell carcinoma treatment (AID 1296009); conditions: MCC and control cell lines, CellTiter-Glo viability, 72 h; at 44.8 µM (top of the series) unless noted; further: nearly all actives have a fitted effect of over 60% in size
How it was run: as §2

NIH3T3 [4] = assay: as above; conditions: MCC and control cell lines, CellTiter-Glo viability, 72 h; series mostly up to 44.8 µM
How it was run: as §2
On the % scale 0 is the no-effect control and ±100 the full control effect; potency means the concentration at half of the fitted maximal effect.

Cc1cccc(Nc2nc(N[C@@H]3CCCC[C@H]3N)ncc2C(N)=O)c1
inactive: outcome (CRL-7250) | max response (HaCat [1]) -5.8% | Potency (MCC-13) | Potency (MKL-2) | Potency (UISO) | Potency (WaGa)
active: Potency (HEK293) 14.8 µM

COc1ccc(-c2cc3nccn3c(Nc3ncccc3C(N)=O)n2)cc1OC
active: Potency (CRL-7250) 2.09 µM | Potency (HEK293) 1.48 µM and 5.8 µM
inactive: max response (HaCat [1]) -23.8% | max response (KB-3-1) -9.74% | Potency (MCC-13) | Potency (MCC-26) | Potency (MKL-1) | Potency (MKL-2) | Potency (WaGa) | Potency (C33A) | Potency (CAOV3) | Potency (CASKI) | Potency (Es-2) | Potency (Hek293T)

Cc1cnc(CNC(=O)c2c(=O)c3ccc(N4CCCN(C)CC4)nc3n3c2sc2ccccc23)cn1
inactive: max response (CRL-7250) -36.5% and -21.3% | max response (HaCat [1]) -24.1% | Potency (MCC-13) | Potency (MKL-1) | Potency (MKL-2) | activity change, negative = cytotoxicity (C33A) -22% [at 11.6 µM] | activity change, negative = cytotoxicity (CAOV3) -1.16% [at 11.6 µM] | activity change, negative = cytotoxicity (CASKI) -0.786% [at 11.6 µM] | activity change, negative = cytotoxicity (Es-2) -19% [at 11.6 µM] | activity change, negative = cytotoxicity (HeLa) -13.6% [at 11.6 µM] | activity change, negative = cytotoxicity (Hek293T) -21% [at 11.6 µM]
active: Potency (HEK293) 0.0512 µM

COc1cc2nccc(Oc3ccc(NC(=O)Nc4cc(C)on4)c(Cl)c3)c2cc1OC
inactive: Potency (Hek293T)
active: Potency (CRL-7250) 14.8 µM | Potency (HEK293) 13.2 µM | Potency (KB-3-1) 18.7 µM | Potency (NIH3T3 [2]) 9.35 µM and 3.66 µM | Potency (WaGa) 23.5 µM

Cc1ccc(C(=O)N(CCCN)[C@@H](c2oc3cc(Cl)ccc3c(=O)c2Cc2ccccc2)C(C)C)cc1
active: Potency (HEK293) 0.0662 µM | Potency (KB-3-1) 0.0008 µM | Potency (MCC-13) 0.0083 µM | Potency (MKL-2) 8.33 µM
inactive: max response (CRL-7250) -26.7% | Potency (MKL-1) | Potency (WaGa)

CCNC(=O)Nc1ccc(Oc2ncnc(N)c2C=NOC)cc1Cl
inactive: outcome (CRL-7250) | max response (HEK293) -3.24% | outcome (HaCat [1]) | max response (NIH3T3 [2]) 4.69% | outcome (HACAT [3]) | Potency (MCC-13) | Potency (MCC-26) | Potency (MKL-1) | Potency (MKL-2) | Potency (UISO) | Potency (WaGa)

CC[C@H](CC#N)OC(=O)N[C@@H](C)c1cccc(NC(=O)Nc2ccc(-c3cnco3)c(OC)c2)c1
inactive: Potency (CAOV3)
active: Potency (CRL-7250) 1.66 µM and 1.03 µM | Potency (HEK293) 0.418 µM | Potency (KB-3-1) 1.32 µM and 1.64 µM | Potency (NIH3T3 [2]) 1.18 µM and 1.3 µM | Potency (MCC-13) 4.18 µM | Potency (Es-2) 1.78 µM | Potency (Hek293T) 1.78 µM

Cn1cnc(-c2cc3nccc(Oc4ccc(NC(=S)NC(=O)Cc5ccccc5)cc4F)c3s2)c1
inactive: Potency (MCC-13) | Potency (MKL-1) | Potency (MKL-2) | Potency (WaGa) | Potency (C33A) | Potency (CASKI) | Potency (Es-2) | Potency (Hek293T)
active: Potency (CRL-7250) 26.4 µM | Potency (HEK293) 23.5 µM | Potency (NIH3T3 [2]) 11.8 µM and 13 µM | Potency (UISO) 18.7 µM

CCn1c(-c2nonc2N)nc2cncc(CNC3CCNCC3)c21
inactive: max response (HaCat [1]) -17.9% | outcome (HaCat [1]) | max response (KB-3-1) 3.41% and -9.32% | outcome (HACAT [3]) | Potency (MCC-13) | Potency (MKL-1) | Potency (UISO) | Potency (CAOV3) | Potency (CASKI) | Potency (Es-2) | Potency (HeLa)
active: Potency (CRL-7250) 7.31 µM

CN1CC(=O)NC1=NC(=O)Nc1cccc(Cl)c1
inactive: max response (CRL-7250) -9.31% | max response (HEK293) -3.54% | max response (KB-3-1) 5.76% | max response (NIH3T3 [2]) -5.12% | Potency (MCC-13) | Potency (MCC-26) | Potency (UISO) | Potency (WaGa)

C[C@@]1(C(=O)Nc2ccc(F)nc2)CCCN1c1nc(Nc2cc(C3CC3)[nH]n2)c2cccn2n1
active: Potency (CRL-7250) 11.8 µM and 11.6 µM | Potency (HEK293) 3.72 µM | Potency (MCC-26) 16.6 µM | Potency (NIH3T3 [4]) 4.61 µM | Potency (UISO) 0.0833 µM | Potency (WaGa) 3.32 µM | Potency (CASKI) 14.1 µM | Potency (HeLa) 3.98 µM
inactive: max response (HaCat [1]) -23.7% | max response (KB-3-1) -30.1% | Potency (C33A) | Potency (Es-2)

CCCCCCCCCCCCCC(=O)N[C@H](CO)[C@H](O)c1ccc([N+](=O)[O-])cc1
active: Potency (CRL-7250) 9.35 µM | Potency (HEK293) 5.26 µM
inactive: max response (KB-3-1) 5.57% | Potency (MCC-13) | Potency (MCC-26) | Potency (MKL-1) | Potency (MKL-2) | Potency (UISO) | Potency (WaGa)

O=C(c1ccc(F)c(F)c1Nc1ccc(I)cc1F)N1CC(O)([C@H]2CCCCN2)C1
inactive: Potency (MCC-26) | Potency (MKL-1) | Potency (UISO) | Potency (WaGa)
active: Potency (CRL-7250) 2.96 µM | Potency (HEK293) 26.4 µM | Potency (HaCat [1]) 7.43 µM | Potency (NIH3T3 [2]) 8.33 µM

C[C@H]1O[C@@H](n2cc(F)c(=O)[nH]c2=O)[C@H](O)[C@H]1O
active: Potency (HEK293) 13.2 µM
inactive: max response (CRL-7250) -14.8% | max response (HaCat [1]) -27.2% | max response (KB-3-1) -15.3% | Potency (MCC-13) | Potency (MCC-26) | Potency (MKL-1) | Potency (MKL-2)

CNC(=O)c1ccc2c(C(=Nc3cccc(CN(C)C)c3)c3ccccc3)c(O)[nH]c2c1
active: Potency (NIH3T3 [2]) 16.6 µM and 8.2 µM
inactive: max response (CRL-7250) -0.775% and -15% | max response (HaCat [1]) 0.629% | outcome (HaCat [1]) | outcome (KB-3-1) | outcome (HACAT [3]) | Potency (MCC-13) | Potency (MCC-26) | Potency (MKL-1) | Potency (UISO) | Potency (WaGa) | Potency (C33A) | Potency (CAOV3) | Potency (CASKI) | Potency (Es-2) | Potency (HeLa) | Potency (Hek293T)

COC(=O)Nc1ccc(-c2nc(N3CCOCC3)c3cnn(C4CCN(C(=O)OC)CC4)c3n2)cc1
active: Potency (CRL-7250) 0.332 µM | Potency (HEK293) 1.66 µM | Potency (KB-3-1) 1.48 µM | Potency (NIH3T3 [2]) 4.18 µM | Potency (UISO) 0.526 µM | Potency (WaGa) 6.62 µM

Source: PubChem BioAssay (NCATS)
